Laboratory results as given in PubChem BioAssay (EPA / NIEHS).
Records with an inconclusive call do not appear. Activity calls are given as the source filed them. How the source made its calls, unless noted: active means hit-call score of the fitted dose curve at least 0.9, where 1 is the maximum; inconclusive means response in the unintended direction; inactive means score below 0.9.

Columns and labels:
[1] = ATG_TAL_CIS: Attagene CIS-FACTORIAL HepG2 Assay for human TAL Basal Promoter (AID 2282966; active means hit-call score of the fitted dose curve at least 0.9, where 1 is the maximum; inactive means score below 0.9;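 further: background control endpoint measuring basal TAL promoter reporter mRNA not a specific factor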); conditions: HepG2 Attagene cis-factorial TAL promoter reporter; actives raise or lower the signal
Procedure, shortened: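 Background-control endpoint: basal TAL promoter reporter transcripts in transiently transfected HepG2, measured 24 h after dosing. Read-out by RT-PCR with fluorescent primer extension and capillary electrophoresis; gain or loss of signal fitted relative to DMSO.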

[2] = ATG_TGFb_CIS: Attagene CIS-FACTORIAL HepG2 Assay for human Transforming Growth Factor (TGF) (AID 2282967; active means hit-call score of the fitted dose curve at least 0.9, where 1 is the maximum; inactive means score below 0.9); conditions: HepG2 Attagene CIS TGFb reporter, mRNA transcription; actives raise or lower the signal
Procedure, shortened: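 Cells were dosed for 24 hours, after which total RNA was reverse-transcribed and reporter sequences amplified, labeled and sized by capillary electrophoresis. Activity was fitted in both directions against DMSO.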

[3] = ATG_VDRE_CIS: Attagene CIS-FACTORIAL HepG2 Assay for human Vitamin D Receptor Element (VDRE) (AID 2282968; active means hit-call score of the fitted dose curve at least 0.9, where 1 is the maximum; inactive means score below 0.9); conditions: HepG2 VDRE cis-reporter transcription, actives raise or lower the signal
Procedure, shortened: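 Readout is VDRE-driven reporter mRNA reflecting endogenous factor activity in human HepG2 cells, sampled 24 h post-dose. Quantification used labelled RT-PCR products separated by capillary electrophoresis; bidirectional analysis relative to DMSO.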

[4] = molecular target: Steroid hormone receptor ERR1 (Homo sapiens) (UniProt P11474); assay: ATG_ERRa_TRANS: Attagene TRANS-FACTORIAL HepG2 Assay for human Estrogen-Related Receptor alpha (ERRa) (AID 2282971); conditions: HepG2 Attagene TRANS reporter, ERRa transactivation
Sequence of Steroid hormone receptor ERR1 (Homo sapiens) (P11474 whole entry, looked up, the tested form may be a part): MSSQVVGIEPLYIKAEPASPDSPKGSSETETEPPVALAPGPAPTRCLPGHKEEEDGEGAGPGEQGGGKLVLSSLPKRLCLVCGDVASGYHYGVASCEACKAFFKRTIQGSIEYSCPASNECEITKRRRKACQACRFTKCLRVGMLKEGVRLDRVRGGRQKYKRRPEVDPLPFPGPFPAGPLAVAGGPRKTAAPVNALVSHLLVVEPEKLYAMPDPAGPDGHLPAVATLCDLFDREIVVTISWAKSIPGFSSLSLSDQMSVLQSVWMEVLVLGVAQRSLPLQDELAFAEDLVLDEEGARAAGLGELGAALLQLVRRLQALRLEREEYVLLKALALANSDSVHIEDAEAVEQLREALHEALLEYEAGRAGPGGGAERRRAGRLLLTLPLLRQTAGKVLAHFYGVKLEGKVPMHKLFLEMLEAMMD
Procedure, shortened: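 Reporter transcripts from ERRa-Gal4 chimera activity measured in transiently transfected human HepG2 cells 24 hours after dosing, using RT-PCR with 6-FAM primer extension, HpaI digestion and capillary electrophoresis; DMSO is baseline.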

[5] = molecular target: X-box-binding protein 1 (Homo sapiens) (UniProt P17861); assay: ATG_Xbp1_CIS: Attagene CIS-FACTORIAL HepG2 Assay for human X-box Binding Protein 1 (XBP1) (AID 2282972; active means hit-call score of the fitted dose curve at least 0.9, where 1 is the maximum; inactive means score below 0.9); conditions: HepG2 XBP1 cis-element reporter, Attagene multiplex; actives raise or lower the signal
Sequence of X-box-binding protein 1 (Homo sapiens) (P17861 whole entry, looked up): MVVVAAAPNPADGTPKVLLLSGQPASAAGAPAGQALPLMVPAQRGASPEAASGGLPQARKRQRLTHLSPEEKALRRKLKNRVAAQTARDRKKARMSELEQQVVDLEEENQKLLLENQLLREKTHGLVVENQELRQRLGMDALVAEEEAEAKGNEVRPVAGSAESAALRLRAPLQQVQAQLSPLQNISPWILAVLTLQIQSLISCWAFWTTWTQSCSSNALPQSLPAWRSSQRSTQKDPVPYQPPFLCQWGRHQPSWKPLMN
Procedure, shortened: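 Changes in reporter transcript abundance, read by RT-PCR and capillary electrophoresis, reflect endogenous transcription factor activity. Transfected HepG2 cells received compound for 24 hours; DMSO defined baseline for bidirectional analysis.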

[6] = ATG_GAL4_TRANS: Attagene TRANS-FACTORIAL HepG2 Assay for GAL4 (Internal Marker) (AID 2282976); conditions: HepG2 Attagene TRANS GAL4 internal marker reporter
Procedure, shortened: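 In transfected human HepG2 liver cells dosed 24 h, GAL4 reporter mRNA serves as a baseline marker. Detection by RT-PCR with fluorescent capillary electrophoresis, activity fitted upward relative to DMSO.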

[7] = molecular target: Oxysterols receptor LXR-alpha (Homo sapiens) (UniProt Q13133); assay: ATG_LXRa_TRANS: Attagene TRANS-FACTORIAL HepG2 Assay for human Liver X Receptor alpha (LXRa) (AID 2282980); conditions: HepG2 Attagene TRANS reporter, LXRa transactivation
Sequence of Oxysterols receptor LXR-alpha (Homo sapiens) (Q13133 whole entry, looked up, the tested form may be a part): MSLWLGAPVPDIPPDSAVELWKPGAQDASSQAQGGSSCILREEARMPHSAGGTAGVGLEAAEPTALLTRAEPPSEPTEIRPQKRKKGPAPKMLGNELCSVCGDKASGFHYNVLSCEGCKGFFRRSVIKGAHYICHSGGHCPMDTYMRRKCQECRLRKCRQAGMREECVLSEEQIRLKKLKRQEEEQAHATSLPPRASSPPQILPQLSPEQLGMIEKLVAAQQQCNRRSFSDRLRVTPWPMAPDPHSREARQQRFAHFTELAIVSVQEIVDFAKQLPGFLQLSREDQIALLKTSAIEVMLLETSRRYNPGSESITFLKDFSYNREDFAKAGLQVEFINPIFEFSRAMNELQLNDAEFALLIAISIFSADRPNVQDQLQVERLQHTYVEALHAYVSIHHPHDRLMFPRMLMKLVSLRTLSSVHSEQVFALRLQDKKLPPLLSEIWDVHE
Procedure, shortened: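 Chemical-induced reporter mRNA measured by RT-PCR with fluorescent labelling and capillary electrophoresis after 24 h dosing of transiently transfected HepG2 cells expressing exogenous NR-Gal4 chimeras; increases scored against DMSO baseline.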

[8] = molecular target: Hepatocyte nuclear factor 4-alpha (Homo sapiens) (UniProt P41235); assay: ATG_HNF4a_TRANS: Attagene TRANS-FACTORIAL HepG2 Assay for human Hepatocyte Nuclear Factor 4 alpha (HNF4a) (AID 2282982); conditions: HepG2 HNF4a transactivation reporter, mRNA readout
Sequence of Hepatocyte nuclear factor 4-alpha (Homo sapiens) (P41235 whole entry, looked up, the tested form may be a part): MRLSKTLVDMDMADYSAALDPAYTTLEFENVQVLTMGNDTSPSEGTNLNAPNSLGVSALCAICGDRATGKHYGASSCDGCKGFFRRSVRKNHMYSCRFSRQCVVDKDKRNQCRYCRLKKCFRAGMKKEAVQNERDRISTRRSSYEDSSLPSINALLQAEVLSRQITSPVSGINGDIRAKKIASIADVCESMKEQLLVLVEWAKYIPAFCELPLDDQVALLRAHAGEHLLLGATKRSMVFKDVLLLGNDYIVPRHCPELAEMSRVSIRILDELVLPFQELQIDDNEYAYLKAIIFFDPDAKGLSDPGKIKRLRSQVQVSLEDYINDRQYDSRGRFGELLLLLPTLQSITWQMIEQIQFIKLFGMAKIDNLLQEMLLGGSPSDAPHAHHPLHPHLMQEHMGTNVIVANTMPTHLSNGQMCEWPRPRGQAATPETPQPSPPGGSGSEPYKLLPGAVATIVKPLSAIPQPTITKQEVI
Procedure, shortened: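 Activity of an exogenous HNF4a–Gal4 fusion scored as induced GAL4-UAS reporter transcripts after 24 h chemical exposure of transfected human HepG2 cells. Read-out via RT-PCR with 6-FAM labelling and capillary electrophoresis; rise over DMSO baseline.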

[9] = ATG_M_06_TRANS: Attagene TRANS-FACTORIAL HepG2 Assay for M06 Transcription Factor (Internal Marker) (AID 2282983); conditions: HepG2 Attagene TRANS M06 internal marker reporter;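 further: reporter transcript level by RT-PCR then capillary electrophoresis fluorescence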
Procedure, shortened: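 Background-control reporter readout: after 24 h chemical exposure of transiently transfected HepG2 (GAL4-UAS reporter units), mRNA quantified by RT-PCR with fluorescent labeling and capillary electrophoresis. Gain-of-signal fitting against DMSO baseline.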

[10] = ATG_M_32_TRANS: Attagene TRANS-FACTORIAL HepG2 Assay for M32 Transcription Factor (Internal Marker) (AID 2282984); conditions: HepG2 Attagene TRANS M32 internal marker reporter
Procedure, shortened: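 Internal background reporter in transfected HepG2: after 24 h chemical exposure, RNA reverse-transcribed, reporter cDNA amplified, fluorescently labelled and HpaI-cut, then sized by capillary electrophoresis. Gain of signal fitted against DMSO control.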

[11] = molecular target: Nuclear receptor subfamily 4 group A member 2 (Homo sapiens) (UniProt P43354); assay: ATG_NURR1_TRANS: Attagene TRANS-FACTORIAL HepG2 Assay for human Nuclear Receptor Related Protein 1 (NURR1) (AID 2282985); conditions: HepG2 Attagene TRANS reporter, mRNA readout
Sequence of Nuclear receptor subfamily 4 group A member 2 (Homo sapiens) (P43354 whole entry, looked up, the tested form may be a part): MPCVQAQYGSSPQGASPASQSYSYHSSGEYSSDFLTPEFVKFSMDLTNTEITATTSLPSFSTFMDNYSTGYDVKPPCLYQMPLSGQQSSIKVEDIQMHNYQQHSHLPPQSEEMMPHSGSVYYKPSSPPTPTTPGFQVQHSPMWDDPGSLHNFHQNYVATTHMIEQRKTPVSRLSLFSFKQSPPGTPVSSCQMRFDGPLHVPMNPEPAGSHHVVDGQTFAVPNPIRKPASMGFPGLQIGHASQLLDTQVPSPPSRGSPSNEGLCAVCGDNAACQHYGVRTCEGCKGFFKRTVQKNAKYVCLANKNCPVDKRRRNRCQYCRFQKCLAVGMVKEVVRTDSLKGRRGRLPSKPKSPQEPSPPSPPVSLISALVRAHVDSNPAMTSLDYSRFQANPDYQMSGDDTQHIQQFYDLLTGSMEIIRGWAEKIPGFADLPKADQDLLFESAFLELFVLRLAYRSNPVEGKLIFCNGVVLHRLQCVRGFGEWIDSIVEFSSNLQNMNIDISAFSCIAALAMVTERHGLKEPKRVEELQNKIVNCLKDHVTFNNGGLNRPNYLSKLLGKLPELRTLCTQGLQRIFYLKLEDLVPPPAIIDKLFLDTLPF
Procedure, shortened: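 Reporter transcript induction, measured by RT-PCR with fluorescent labelling, HpaI digestion and capillary electrophoresis, after 24 hr dosing of human HepG2 cells transiently expressing an exogenous NR-Gal4 fusion with GAL4-UAS-driven reporters; DMSO as baseline.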

[12] = molecular target: Transcriptional activator Myb (Homo sapiens) (UniProt P10242); assay: ATG_Myb_CIS: Attagene CIS-FACTORIAL HepG2 Assay for human Myeloblastosis (Myb) Proto-Oncogene Transcription Factor (AID 2282986; active means hit-call score of the fitted dose curve at least 0.9, where 1 is the maximum; inactive means score below 0.9); conditions: HepG2 Attagene CIS-FACTORIAL Myb reporter transcription; actives raise or lower the signal
Sequence of Transcriptional activator Myb (Homo sapiens) (P10242 whole entry, looked up): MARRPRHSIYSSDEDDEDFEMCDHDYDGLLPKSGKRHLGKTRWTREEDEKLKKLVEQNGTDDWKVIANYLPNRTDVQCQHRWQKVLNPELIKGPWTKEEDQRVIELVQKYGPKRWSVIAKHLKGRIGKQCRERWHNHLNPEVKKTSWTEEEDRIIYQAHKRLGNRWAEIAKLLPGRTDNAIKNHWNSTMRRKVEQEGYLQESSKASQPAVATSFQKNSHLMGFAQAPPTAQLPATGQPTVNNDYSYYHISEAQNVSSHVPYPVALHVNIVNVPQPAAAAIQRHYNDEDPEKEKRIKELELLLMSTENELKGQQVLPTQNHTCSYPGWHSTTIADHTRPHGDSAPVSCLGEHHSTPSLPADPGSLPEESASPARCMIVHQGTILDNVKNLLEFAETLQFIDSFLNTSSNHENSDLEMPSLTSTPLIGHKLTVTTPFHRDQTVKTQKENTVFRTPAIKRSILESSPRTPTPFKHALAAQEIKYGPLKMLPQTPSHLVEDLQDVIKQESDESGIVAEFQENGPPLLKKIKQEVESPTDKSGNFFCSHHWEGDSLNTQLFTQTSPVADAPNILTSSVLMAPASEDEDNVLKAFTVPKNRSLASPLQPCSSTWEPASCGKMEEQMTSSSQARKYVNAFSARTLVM
Procedure, shortened: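 Endogenous transcription factor activity at a Myb-responsive cis element is reported in human liver HepG2 cells after 24 h chemical treatment. Reporter mRNA is detected by RT-PCR and capillary electrophoresis fluorescence, with DMSO as baseline.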

[13] = molecular target: Nuclear respiratory factor 1 (Homo sapiens) (UniProt Q16656); assay: ATG_NRF1_CIS: Attagene CIS-FACTORIAL HepG2 Assay for human Nuclear Respiratory Factor 1 (NRF1) Orphan Gene (AID 2282987; active means hit-call score of the fitted dose curve at least 0.9, where 1 is the maximum; inactive means score below 0.9); conditions: HepG2 NRF1 cis-element reporter, Attagene multiplex; actives raise or lower the signal
Sequence of Nuclear respiratory factor 1 (Homo sapiens) (Q16656 whole entry, looked up): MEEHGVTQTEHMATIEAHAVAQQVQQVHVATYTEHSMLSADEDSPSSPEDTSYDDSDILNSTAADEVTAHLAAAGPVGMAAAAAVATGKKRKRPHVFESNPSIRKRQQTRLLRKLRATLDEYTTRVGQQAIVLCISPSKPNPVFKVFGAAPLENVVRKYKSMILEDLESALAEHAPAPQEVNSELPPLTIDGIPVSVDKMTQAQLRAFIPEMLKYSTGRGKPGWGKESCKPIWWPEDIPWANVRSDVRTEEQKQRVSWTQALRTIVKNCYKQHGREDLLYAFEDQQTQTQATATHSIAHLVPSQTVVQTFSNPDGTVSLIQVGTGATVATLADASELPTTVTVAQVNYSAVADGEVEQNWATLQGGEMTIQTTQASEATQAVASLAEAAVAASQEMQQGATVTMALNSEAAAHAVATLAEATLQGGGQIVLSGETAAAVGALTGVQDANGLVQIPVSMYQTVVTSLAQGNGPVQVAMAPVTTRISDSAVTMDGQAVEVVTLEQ
Procedure, shortened: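 Human hepatoma HepG2 cells carrying transfected promoter-regulated reporter units were incubated with test chemicals for 24 h. Reporter transcripts were measured by RT-PCR plus capillary electrophoresis, and endpoints derived by bidirectional fitting with DMSO as baseline.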

[14] = ATG_M_19_TRANS: Attagene TRANS-FACTORIAL HepG2 Assay for M19 Transcription Factor (Internal Marker) (AID 2282974); conditions: HepG2 Attagene TRANS-FACTORIAL M19 internal marker reporter
Procedure, shortened: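 After transfection of HepG2 with GAL4-UAS-driven reporter constructs, cells are dosed for 24 h. Total RNA is reverse-transcribed, reporter sequences PCR-amplified and labelled, then HpaI-digested and sized by capillary electrophoresis.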

[15] = molecular target: Bile acid receptor (Homo sapiens) (UniProt Q96RI1); assay: ATG_FXR_TRANS: Attagene TRANS-FACTORIAL HepG2 Assay for Farnesoid X Receptor (FXR) (AID 2282979); conditions: HepG2 Attagene TRANS FXR-GAL4 reporter transcription;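 further: hits raise reporter mRNA above DMSO so AC50 marks FXR activation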
Sequence of Bile acid receptor (Homo sapiens) (Q96RI1 whole entry, looked up, the tested form may be a part): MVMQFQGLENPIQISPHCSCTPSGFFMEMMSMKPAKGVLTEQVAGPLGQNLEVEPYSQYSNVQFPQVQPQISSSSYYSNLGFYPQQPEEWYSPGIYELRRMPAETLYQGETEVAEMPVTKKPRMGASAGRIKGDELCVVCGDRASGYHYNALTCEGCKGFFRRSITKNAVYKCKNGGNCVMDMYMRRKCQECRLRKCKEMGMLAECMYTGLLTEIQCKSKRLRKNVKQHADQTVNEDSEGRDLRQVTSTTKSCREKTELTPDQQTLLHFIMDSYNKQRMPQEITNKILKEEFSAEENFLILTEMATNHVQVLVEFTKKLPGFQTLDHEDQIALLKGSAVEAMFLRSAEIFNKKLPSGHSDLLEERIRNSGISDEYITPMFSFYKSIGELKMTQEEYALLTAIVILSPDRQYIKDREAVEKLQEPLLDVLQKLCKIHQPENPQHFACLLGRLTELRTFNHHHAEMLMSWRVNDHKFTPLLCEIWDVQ
Procedure, shortened: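 Reporter transcripts from transfected HepG2 cells were measured 24 h after dosing, using RT-PCR with capillary electrophoresis of 6-FAM-labelled fragments. The read-out reflects activity of exogenous FXR-Gal4 chimera on GAL4-UAS units, with induction relative to DMSO.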

[16] = molecular target: Oxysterols receptor LXR-beta (Homo sapiens) (UniProt P55055); assay: ATG_LXRb_TRANS: Attagene TRANS-FACTORIAL HepG2 Assay for human Liver X Receptor beta (LXRb) (AID 2282981); conditions: HepG2 Attagene TRANS GAL4-LXRb reporter, mRNA
Sequence of Oxysterols receptor LXR-beta (Homo sapiens) (P55055 whole entry, looked up, the tested form may be a part): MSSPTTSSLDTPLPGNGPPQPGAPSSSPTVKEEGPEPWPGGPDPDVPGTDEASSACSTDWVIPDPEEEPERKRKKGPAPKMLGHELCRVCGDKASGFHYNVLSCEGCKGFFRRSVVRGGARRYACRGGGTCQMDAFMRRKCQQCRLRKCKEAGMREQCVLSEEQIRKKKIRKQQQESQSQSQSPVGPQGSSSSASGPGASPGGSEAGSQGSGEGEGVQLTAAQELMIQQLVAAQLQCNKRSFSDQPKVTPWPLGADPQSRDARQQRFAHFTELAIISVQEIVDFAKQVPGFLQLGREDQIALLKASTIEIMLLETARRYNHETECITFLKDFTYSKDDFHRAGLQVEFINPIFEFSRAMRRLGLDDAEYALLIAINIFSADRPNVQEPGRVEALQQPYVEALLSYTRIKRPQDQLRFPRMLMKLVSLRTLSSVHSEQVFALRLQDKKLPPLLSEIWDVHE
Procedure, shortened: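 After 24 h chemical treatment of transfected HepG2 cells carrying exogenous NR-Gal4 chimeras, reporter mRNA was quantified by fluorescent RT-PCR and capillary electrophoresis; activity taken as increase over DMSO controls.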

[17] = molecular target: Estrogen receptor (Homo sapiens) (UniProt P03372); assay: ATG_ERa_TRANS: Attagene TRANS-FACTORIAL HepG2 Assay for human Estrogen Receptor alpha (ERa) (AID 2282970); conditions: HepG2 Attagene TRANS ERa GAL4 reporter, mRNA
Procedure, shortened: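 Reporter transcripts were measured 24 h after dosing by RT-PCR with fluorescent primer extension and capillary electrophoresis. The system is transiently transfected HepG2 expressing exogenous NR-Gal4 chimeras driving GAL4-UAS reporters; DMSO is the baseline.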

[18] = molecular target: Estrogen-related receptor gamma (Homo sapiens) (UniProt P62508); assay: ATG_ERRg_TRANS: Attagene TRANS-FACTORIAL HepG2 Assay for human Estrogen-Related Receptor gamma (ERRg) (AID 2282977); conditions: HepG2 Attagene TRANS reporter, ERRg transactivation;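 further: hits increase reporter signal over DMSO so potencies reflect activators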
Sequence of Estrogen-related receptor gamma (Homo sapiens) (P62508 whole entry, looked up, the tested form may be a part): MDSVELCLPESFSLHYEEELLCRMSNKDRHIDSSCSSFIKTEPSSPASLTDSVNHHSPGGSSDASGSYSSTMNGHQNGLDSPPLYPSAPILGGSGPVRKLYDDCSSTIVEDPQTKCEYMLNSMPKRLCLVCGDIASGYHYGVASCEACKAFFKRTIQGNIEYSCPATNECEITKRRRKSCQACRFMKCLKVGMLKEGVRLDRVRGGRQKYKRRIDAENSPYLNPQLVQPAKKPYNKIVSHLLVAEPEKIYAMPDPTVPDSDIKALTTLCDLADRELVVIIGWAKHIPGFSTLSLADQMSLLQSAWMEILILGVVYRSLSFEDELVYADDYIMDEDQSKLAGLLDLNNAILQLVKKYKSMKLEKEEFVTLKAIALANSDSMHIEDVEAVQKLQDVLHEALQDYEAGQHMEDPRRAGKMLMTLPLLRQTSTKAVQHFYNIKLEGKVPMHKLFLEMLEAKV
Procedure, shortened: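 Induction of reporter transcripts through a chimeric NR-Gal4 protein is quantified in transfected human HepG2 liver cells after 24 h chemical exposure, using RT-PCR with capillary electrophoresis detection and DMSO as baseline.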

[19] = molecular target: Glucocorticoid receptor (Homo sapiens) (UniProt P04150); assay: ATG_GR_TRANS: Attagene TRANS-FACTORIAL HepG2 Assay for human Glucocorticoid Receptor (GR) (AID 2282978); conditions: HepG2 Attagene TRANS GR reporter, mRNA transcription;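 further: activators score as hits since higher reporter transcript over DMSO is fitted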
Procedure, shortened: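 Multiplexed TRANS reporter system, HepG2; 24 h exposure; RNA → oligo(dT) RT → reporter-specific PCR → 6-FAM primer extension → HpaI cut → CE fluorescence. Gain-of-signal vs DMSO.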

Measured: AC50

C=C(C)C(=O)OCCOC1CC2CC1C1C=CCC21 (configuration not stated)
not listed: [14] | [15] | [16] | [17] | [18] | [19]
inactive: all other assays above

Cc1cc(S(=O)(=O)O)ccc1N=Nc1c(O)ccc2ccccc12
active: [2] 4.96 µM
not listed: [9] | [10] | [17] | [18] | [19]
inactive: all other assays above

CC(C)CCCCCCc1ccc(OCCOCCO)cc1
inactive: [1] | [2] | [3] | [17] | [5] | [6] | [18] | [9] | [12] | [13]

CN1C(=O)c2ccccc2C1=O
not listed: [7] | [10] | [14] | [15] | [16] | [17]
inactive: all other assays above

Cc1occc(=O)c1OC(=O)C(C)C
not listed: [6] | [9] | [15] | [16] | [17] | [18] | [19]
inactive: all other assays above

Brc1ccc(Br)c(Br)c1
inactive: [1] | [2] | [3] | [17] | [5] | [14] | [10] | [12] | [13]

Clc1cc(Cl)c(-c2c(Cl)c(Cl)cc(Cl)c2Cl)cc1Cl
not listed: [6] | [7] | [8] | [9] | [16] | [17] | [18]
inactive: all other assays above

COc1cc(CCC(C)=O)ccc1O
not listed: [4] | [7] | [8] | [9] | [17] | [18]
inactive: all other assays above

C=CC(=C)CCCC(C)(C)OC(C)=O
not listed: [6] | [10] | [11] | [15] | [17] | [18]
inactive: all other assays above

COC(=O)c1cccnc1
not listed: [11] | [15] | [16] | [17] | [18]
inactive: all other assays above

CC1=NN(c2ccc(S(=O)(=O)O)cc2)C(=O)C1
not listed: [4] | [8] | [9] | [11] | [15] | [17] | [18]
inactive: all other assays above

O=C(O)CCCCCCCCCCCC(=O)O
inactive: [1] | [2] | [3] | [4] | [5] | [14] | [7] | [12] | [13]

CC1=C(Br)C(=O)C(Br)=C/C1=C(/c1ccccc1S(=O)(=O)O)c1cc(Br)c(O)c(Br)c1C
active: [3] 40.8 µM
not listed: [4] | [7] | [8] | [10] | [16] | [17] | [18]
inactive: all other assays above

COc1ccc(CCN2CCC(Nc3nc4ccccc4n3Cc3ccc(F)cc3)CC2)cc1
not listed: [7] | [8] | [14] | [16] | [17] | [18] | [19]
inactive: all other assays above

C=COCCOCCOC=C
not listed: [4] | [9] | [16] | [17] | [18] | [19]
inactive: all other assays above

CCOC(=O)[C@@H](C)Oc1ccc(Oc2nc3ccc(Cl)cc3o2)cc1
not listed: [4] | [6] | [8] | [17]
inactive: all other assays above

CC(C)CC(C)CC(O)CC(C)C (configuration not stated)
not listed: [4] | [8] | [9] | [17] | [18] | [19]
inactive: all other assays above

CC(C)CCOC(=O)c1ccccc1
inactive: [1] | [2] | [3] | [5] | [14] | [6] | [10] | [12]

COc1cc([C@@H]2c3cc4c(cc3[C@@H](O[C@@H]3O[C@@H]5CO[C@@H](C)O[C@H]5[C@H](O)[C@H]3O)[C@H]3COC(=O)[C@H]23)OCO4)cc(OC)c1O
inactive: [1] | [2] | [3] | [5] | [14] | [15] | [8] | [9] | [12] | [13]
